Assay outcomes (PubChem BioAssay)
Shown are actives, neighbours in structure and some others; about 9.2% of the full set was active somewhere.
ELG1 genotoxic = genotoxicity induction in ELG1-luciferase HEK293T cells. HEK293T ELG1-luciferase reporter, luminescence, 16 h. Potency, µM (top dose mostly 46 µM), usual class: activators. actives 1.3% (n = 330,000); further: nearly all actives have a fitted effect of over 60% in size
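Step 1: seed 2,000 HEK293T ELG1-luciferase cells per well. Step 2: add compound or DMSO, incubate 16 hr at 37 °C. Step 3: ONE-Glo, 30 min at room temperature, read luminescence.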
FLuc counter = inhibits or activates purified firefly luciferase, miR-21 counter-screen. P08659. actives 6.9% (n = 360,000). purified FLuc, Km substrates, luminescence inhibition. Potency, µM (titrated, usually from 57.5 µM), actives largely listed as inhibitors; further: nearly all actives have a fitted effect of over 55% in size
Target sequence (P08659 whole entry, looked up): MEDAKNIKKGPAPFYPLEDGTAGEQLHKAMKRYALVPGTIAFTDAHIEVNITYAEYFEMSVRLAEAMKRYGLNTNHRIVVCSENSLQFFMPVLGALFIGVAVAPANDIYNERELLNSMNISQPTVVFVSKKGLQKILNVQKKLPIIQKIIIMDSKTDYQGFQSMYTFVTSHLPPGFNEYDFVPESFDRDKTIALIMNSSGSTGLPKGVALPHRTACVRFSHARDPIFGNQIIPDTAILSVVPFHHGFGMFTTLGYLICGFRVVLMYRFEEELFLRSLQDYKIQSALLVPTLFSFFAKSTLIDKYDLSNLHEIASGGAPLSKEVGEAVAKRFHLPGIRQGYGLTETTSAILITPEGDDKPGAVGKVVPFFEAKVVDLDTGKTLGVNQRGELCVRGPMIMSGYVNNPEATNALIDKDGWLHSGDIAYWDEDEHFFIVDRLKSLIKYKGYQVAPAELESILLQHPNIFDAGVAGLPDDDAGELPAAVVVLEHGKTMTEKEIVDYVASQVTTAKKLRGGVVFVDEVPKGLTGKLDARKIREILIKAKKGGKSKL
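Biochemical qHTS of compounds, final roughly 60 µM downward over six points, against 10 nM purified firefly luciferase using Km concentrations of substrates (10 uM D-luciferin, 10 uM ATP) in Tris acetate pH 7.5 buffer; luminescence output.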
NPC1 promoter act = NPC1 promoter activation. actives 2.4% (n = 320,000). Huh7 NPC1 promoter luciferase reporter, 24 h. Potency, µM (titrated, usually from 9.22 µM), actives largely listed as activators; further: nearly all actives have a fitted effect of over 60% in size
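Luciferase expression driven by the NPC1 promoter was measured in stably transfected Huh7 cells after a 24 h compound incubation, using a luciferase reagent and a luminescence read.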
SMN2 splice enh = increases expression of the SMN2 splice variant; HEK293 SMN2-luciferase splicing reporter, luminescence, 30-36 h; actives 2.8% (n = 210,000); Potency, µM (doses to about 46.1 µM), usual class: activators; further: nearly all actives have a fitted effect of over 55% in size
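qHTS luciferase splicing reporter: luminescence rises when SMN2 exon 7 is included in transfected HEK293 cells. Compound exposure lasted 30-36 h at 37C, with 4.5 mM final sodium butyrate as control, followed by a ONE-Glo read.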
Rab9 promoter act = Rab9 promoter activation. Huh7 Rab9 promoter-luciferase reporter, luminescence, 24 h. Potency, µM (series often up to 9.22 µM), actives largely listed as activators. actives 2.8% (n = 320,000). AID 485297; further: nearly all actives have a fitted effect of over 60% in size
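Cell-based reporter: Huh7 stable for Rab9 promoter-driven luciferase, plated in reduced-serum medium with 10% FBS at 1500 cells/well, compound-treated 24 h at 37 °C, luminescence read after 10 min reagent.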
ELG1 DNA repair = ELG1-dependent DNA repair inhibition | actives 2.3% (n = 330,000) | AID 504467 | Potency, µM (series often up to 46.1 µM), most hits filed as inhibitors | HEK293T ELG1-luciferase reporter, luminescence, 16 h; DNA damage induced by 5-fluorouridine; further: nearly all actives have a fitted effect of over 55% in size
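In this reporter screen, reduction of luminescence relative to DMSO vehicle indicated activity. Compounds and 5-fluorouridine were added together to 2,000 cells per well, incubated for 16 hr at 37 °C, then developed with ONE-Glo.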
Each line names hits and unclear results; the compound was inactive in the other large screens; ! = not active in a repeat. The call rests on the fitted dose curve; in most records, active means well fitted curve in the direction sought with a large enough effect; inconclusive means small, poorly fitted or top-dose-only effect, or another doubt; inactive means no such curve, though single readings can be large; an effect the other way counts as inactive or inconclusive.

O=C(NCCC1=CCCCC1)NC12CC3CC(CC(C3)C1)C2	ELG1 genotoxic inconclusive, FLuc counter 3.38µM, NPC1 promoter act 0.631µM, Rab9 promoter act 0.891µM, ELG1 DNA repair inconclusive
O=C(c1cc(-c2cccs2)on1)N1CCN(C(c2ccccc2)c2ccccc2)CC1	none
CCN(C(=O)Cn1c(Cl)nc2c1c(=O)n(C)c(=O)n2C)C1CCCCC1	none (no result: FLuc counter, NPC1 promoter act, SMN2 splice enh, Rab9 promoter act)
CC(C)(C)n1ncc2c(=O)n(CC(=O)NCc3ccccc3Cl)cnc21	ELG1 genotoxic inconclusive, FLuc counter 3.01µM, NPC1 promoter act 0.398µM, SMN2 splice enh 11.2µM, Rab9 promoter act 0.398µM, ELG1 DNA repair inconclusive
COCCNC(=O)c1ccc2c(c1)CCN2S(C)(=O)=O	none
O=C(NCC(=O)N1CCCC(C(F)(F)F)C1)c1ccc(Oc2ccccc2)cc1 (centres undefined)	ELG1 genotoxic inconclusive, FLuc counter 0.27µM, NPC1 promoter act inconclusive, Rab9 promoter act 2.5µM, ELG1 DNA repair inconclusive (no result: SMN2 splice enh)
CCC(C)c1ccc(S(=O)(=O)N2CCN(C(=O)COc3ccc4c(C)cc(=O)oc4c3)CC2)cc1 (centres undefined)	ELG1 DNA repair 8.2µM
c1cncc(-c2nc(N3CCCCCC3)c3ccccc3n2)c1	ELG1 DNA repair inconclusive
CCCCCSc1nc(N2CCOCC2)c2c(c1C#N)CC(C)(C)OC2	none
O=S1(=O)CCN(Cc2csc(-c3cccs3)n2)CC1	ELG1 genotoxic inconclusive, FLuc counter 19µM, NPC1 promoter act 1.26µM, Rab9 promoter act 1.78µM, ELG1 DNA repair inconclusive (no result: SMN2 splice enh)
O=C(Nc1ccc2nc(-c3cccs3)c(-c3cccs3)nc2c1)N1CCOCC1	ELG1 DNA repair 5.17µM
COc1ccc(C(=O)COC(=O)/C=C/c2ccccc2[N+](=O)[O-])cc1	none (no result: FLuc counter, NPC1 promoter act, SMN2 splice enh, Rab9 promoter act)
CCC(C)[C@H](NC(=O)c1cc2cc(Cl)ccc2n1C)C(=O)N1CCC[C@H]1C(=O)O (some centres undefined)	none (no result: SMN2 splice enh)
O=C(Nc1ccc(F)c(F)c1)c1ccc(F)c(S(=O)(=O)N2CCC3(CC2)OCCO3)c1	ELG1 DNA repair 7.3µM
CCOc1ccc(NC(=O)c2ccc(N3CC4CC(C3)c3cccc(=O)n3C4)c(NC(=O)CCN3CCOCC3)c2)cc1 (centres undefined)	ELG1 DNA repair 7.3µM (no result: SMN2 splice enh)
CC(=O)c1ccc(NC2=C(N3CCOCC3)C(=O)c3ccccc3C2=O)cc1	FLuc counter inconclusive, ELG1 DNA repair inconclusive
COc1ccc(NS(=O)(=O)c2cccc(NC(=O)COc3ccc(OC)cc3)c2)cc1	FLuc counter 17µM, ELG1 DNA repair inconclusive (no result: SMN2 splice enh)
CCOc1cccc(/C=N/NC(=O)c2cc(-c3cccn3C)n[nH]2)c1O	ELG1 genotoxic inconclusive, FLuc counter 15µM, ELG1 DNA repair inconclusive (no result: SMN2 splice enh)
CCOC(=O)c1c(C)[nH]c(C=Nc2ccccc2)c1O	NPC1 promoter act inconclusive, SMN2 splice enh inconclusive, Rab9 promoter act inconclusive
Cc1ccc(-n2cc(CNCCN3CCOC3=O)c(-c3ccc(F)cc3)n2)cc1	FLuc counter 7.6µM, ELG1 DNA repair inconclusive (no result: SMN2 splice enh)
COc1ccc2[nH]c(=O)c(CN(Cc3ccco3)C(c3nnnn3Cc3ccccc3)C(C)C)cc2c1 (centres undefined)	ELG1 DNA repair inconclusive
O=[N+]([O-])c1ccc(Cl)c(CN2CCN(c3ncccn3)CC2)c1	none (no result: SMN2 splice enh)
Cc1cccc(-n2cc(CNCCN3CCOC3=O)c(-c3cccc(F)c3)n2)c1	FLuc counter 9.5µM (no result: SMN2 splice enh)
CCCc1cc(=O)n2[nH]c(-c3ccc(Br)cc3)cc2n1	FLuc counter inconclusive, NPC1 promoter act inconclusive, SMN2 splice enh 11µM, Rab9 promoter act 3.5µM, ELG1 DNA repair inconclusive
COc1cccc(NC(=O)Nc2cccs2)c1	FLuc counter 24µM, SMN2 splice enh inconclusive, Rab9 promoter act inconclusive, ELG1 DNA repair inconclusive
Cc1cccc(N(C)C(=O)c2cc3cc4ccc(C)cc4nc3o2)c1	ELG1 genotoxic 20.6µM, FLuc counter 15.1µM, SMN2 splice enh 8.91µM, ELG1 DNA repair inconclusive
O=C(N/N=C\c1ccccc1OCc1ccccc1)c1ccco1	FLuc counter 21µM
CCCc1c(C)nc2ccccc2c1SCCC#N	ELG1 DNA repair 23.1µM
Cc1cccc2cc(CN(Cc3ccco3)C(c3nnnn3CCc3ccccc3)C(C)C)c(=O)[nH]c12 (centres undefined)	ELG1 DNA repair 9.2µM
Cc1ccc(CN2CCc3c(OCc4ccc(F)cc4)cccc3C2=O)cc1	ELG1 DNA repair 5.8µM
